# LAP4 TOR yeast = modulators of LAP4-GFP expression in yeast, primary screen, S. cerevisiae, multiplex flow cytometry, MLPCN library. 3 h; median GFP as percent of DMSO wells. GFP response vs DMSO, % at 10 µM. 0.34% of 320,000 active. AID 2023, 2009;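 active means GFP response vs DMSO above a set limit, about the screen mean plus 3 SD, cut at about 150% in these data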
# RPL19A-GFP yeast = RPL19A-GFP expression modulators in yeast, primary screen, cell-based, S. cerevisiae, multiplex flow cytometry, MLPCN; S. cerevisiae RPL19A-GFP strain, 3 h; stronger effect = lower value; percent response vs DMSO, % at 10 µM; 0.3% of 330,000 active;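 active means percent response vs DMSO below 50%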;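 further: median channel GFP fluorescence of the barcoded RPL19A-GFP strain; ratio of sample median GFP to plate DMSO average so 100% = DMSO; lower means less RPL19A-GFP as with rapamycin TOR inhibition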
# AGP1-GFP MLPCN = modulators of AGP1-GFP expression in yeast TOR pathway, primary screen, cell-based, multiplex flow cytometry, S. cerevisiae, MLPCN library. 3 h; GFP as percent of DMSO wells. AID 2066, 2009. GFP response vs DMSO, % at 10 µM. 0.02% of 320,000 active;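 active means GFP response relative to DMSO above a set limit, near screen average plus 3 SD, cut at about 150% in these data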;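 further: median GFP channel fluorescence of the gated AGP1 strain per well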
# MEP2 TOR yeast = modulators of MEP2-GFP levels in yeast, primary screen, S. cerevisiae, multiplex flow cytometry, MLPCN library; S. cerevisiae MEP2-GFP strain, 3 h; 100% = DMSO control level; 0.51% of 330,000 active; GFP response vs DMSO, % at 10 µM;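 active means GFP response versus DMSO above a set limit, roughly screen mean plus 3 SD, cut at about 180% in these data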;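 further: median GFP fluorescence of the barcode-gated MEP2-GFP cells per well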
# CIT2 TOR yeast = modulators of CIT2-GFP expression in yeast, primary screen, S. cerevisiae, GFP fusion, multiplex flow cytometry, MLPCN library; S. cerevisiae CIT2-GFP strain, 3 h; 100 means same as DMSO wells; GFP response vs DMSO, % at 10 µM; 0.065% of 320,000 active;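 active means GFP response relative to DMSO above a set limit, near the screen mean plus 3 SD, cut at about 150% in these data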;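 further: ratio of well median GFP fluorescence to mean of DMSO wells on the plate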
# LAP4-GFP pick2 = LAP4-GFP expression modulators in yeast, confirmation, cell-based, second cherry pick, flow cytometry; shares compounds with LAP4 TOR yeast; S. cerevisiae LAP4-GFP strain, 3 h; GFP response vs DMSO, % at 10 µM; 20% of 590 active;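 active means GFP signal as percent of the solvent control above about 150%, meaning raised reporter expression, limit read from the data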;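 further: ratio of well median GFP fluorescence to plate DMSO mean so 100% = DMSO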
# MEP2-GFP pick2 = modulators of MEP2-GFP levels in yeast, confirmation, S. cerevisiae, flow cytometry GFP, second cherry picks; 10% of 590 active; shares compounds with LAP4 TOR yeast; S. cerevisiae MEP2-GFP strain, 3 h; GFP response vs DMSO, % at 10 µM;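 active means GFP signal above 150% of the solvent control wells, that is a rise of more than half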;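 further: median channel GFP fluorescence of all gated yeast cells per well; ratio of median GFP to plate DMSO average so 100% = DMSO level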
# RPL19A-GFP pick2 = RPL19A-GFP modulators in TOR pathway yeast, confirmation, cell-based, S. cerevisiae, flow cytometry, second cherry pick. shares compounds with LAP4 TOR yeast. GFP response vs DMSO, % at 10 µM. S. cerevisiae RPL19A-GFP strain, 3 h; stronger effect = lower value; 100% means same as DMSO wells. 3% of 590 active;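 active means under 65% GFP response relative to DMSO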;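 further: median GFP channel fluorescence per well over the all cells gate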
# CIT2 GFP CP2 = modulators of CIT2-GFP expression in yeast, confirmation, flow cytometry, second cherry pick, single plex | shares compounds with LAP4 TOR yeast | S. cerevisiae CIT2-GFP strain, 3 h; DMSO control wells read 100% | GFP response vs DMSO, % at 10 µM | 8% of 590 active;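 active means GFP response vs DMSO above about 150%, limit read from the data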;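 further: median green fluorescence per well over all gated yeast cells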
# AGP1-GFP pick2 = AGP1-GFP expression modulators, hit retest, confirmation, cell-based, flow cytometry, S. cerevisiae, cherry pick set 2 | S. cerevisiae AGP1-GFP strain, 3 h | shares compounds with LAP4 TOR yeast | percent response vs DMSO, % at 10 µM | 590 tested, under 10 active;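 active means over 150 percent of DMSO response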;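 further: median GFP channel fluorescence over all cells without mother daughter split; sample median GFP divided by mean DMSO control so 100% equals DMSO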
# s288c autofluor = compound autofluorescence in yeast s288c, dose response, artefact control for yeast TOR pathway GFP screen, s288c strain | 610 tested, under 10 active | fluorescence change (kMESF span) at 33 µM | shares compounds with LAP4 TOR yeast | S. cerevisiae s288c, 520 nm autofluorescence, flow cytometry, 3 h; stronger effect = higher value; zero means same as solvent-only cells;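 active means fluorescence span over the dose series, or activity score, above about 33, limit read from the data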
# TORC1 bypass gr = wild-type yeast growth inhibition sparing TORC1 bypass cells, mechanism study for yeast TOR pathway GFP screen, BY4741 wild type, TORC1 bypass strain; shares compounds with LAP4 TOR yeast; AID 504456, 2011; 120 tested, under 10 active; S. cerevisiae BY4741 spot growth rating, 48-72 h; stronger effect = lower value; growth rating (0-3) at 30 µM;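 active means growth rating at most 1 for wild type yeast while the TORC1 bypass strain still grows fully, rated 3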
# * = called active by the depositor; . = not tested or not shown. In the library only some 0.93% were active in any assay of this set; here they are far more common.
SMILES,LAP4 TOR yeast,RPL19A-GFP yeast,AGP1-GFP MLPCN,MEP2 TOR yeast,CIT2 TOR yeast,LAP4-GFP pick2,MEP2-GFP pick2,RPL19A-GFP pick2,CIT2 GFP CP2,AGP1-GFP pick2,others
Cc1c(C(=O)NNC(=O)c2ccncc2)oc2ccc(Br)cc12,110,97,97,105,83,.,.,.,.,.,
Cc1ccc(C(=O)CC2SC(N)=NC2=O)cc1 (configuration not stated),100,101,107,104,101,.,.,.,.,.,
CCOC(=O)CSC1=NC(=O)/C(=C/c2ccc(Br)cc2)S1,216*,84,89,97,82,.,.,.,.,.,s288c autofluor=0
O=C(O)c1cc(-c2ccc(Cl)c(Cl)c2)n(-c2ccc(F)cc2)n1,93,103,97,107,103,.,.,.,.,.,
Cc1cc(Cl)ccc1OCCCC(=O)N1CCCCC1,103,101,102,105,101,.,.,.,.,.,
Cc1cc2ccccn2c1C(=O)c1cccc([N+](=O)[O-])c1,106,104,111,111,103,.,.,.,.,.,
O=C(NC1CCCCC1)c1cc(-c2cccc(Cl)c2)on1,98,101,105,102,113,.,.,.,.,.,
Cc1ccc(OCC(=O)Nc2ccc(NC(=O)c3ccco3)cc2)c(C)c1,95,108,107,117,94,.,.,.,.,.,
CNc1nc(N)cc(Nc2ccccc2F)n1,.,.,.,.,.,.,.,.,.,.,TORC1 bypass gr=3
Cc1cc(-c2cc(C(=O)NCc3ccccc3)on2)nc(S(C)(=O)=O)n1,103,95,97,98,88,102,98,101,101,99,
O=c1c(-c2ccc(Cl)cc2)[n+]([O-])c2ccccc2n1O,165*,60,49,111,79,.,.,.,.,.,s288c autofluor=1.6
O=C1C=C(c2ccccc2)C(=O)N1Nc1ccccc1,118,48*,67,100,74,.,.,.,.,.,s288c autofluor=-0.1
Cc1cccc(/C=C/C(=O)c2ccc([N+](=O)[O-])o2)c1,176*,90,61,84,80,247*,150*,93,157*,102,s288c autofluor=9.7
O=C(CN1CCN(c2ccccc2F)CC1)c1c[nH]c2ccccc12,159*,87,110,174,94,100,97,99,105,102,
COC(=O)c1cc(N2C(=O)C3C(C2=O)C2(C)C=CC3(C)O2)ccc1Cl (configuration not stated),162*,95,70,93,51,.,.,.,.,.,s288c autofluor=0.2
CCOC(=O)C(C(=O)OCC)C(C(=O)OCC)N1CCOCC1 (configuration not stated),180*,65,68,88,75,.,.,.,.,.,s288c autofluor=1.3
Cc1ccc(N=Cc2nc(-c3ccco3)oc2O)cc1,119,91,91,95,92,.,.,.,.,.,
O=C(O)c1ccc(-c2ccc(Cl)cc2Cl)o1,98,81,69,93,76,.,.,.,.,.,
O=C1ON=C(c2ccc(Cl)cc2)/C1=C/c1ccc(O)cc1,161*,89,78,86,96,.,.,.,.,.,s288c autofluor=0.7
CCN(C(=O)CSc1nc2ccccc2n1C)C1CCS(=O)(=O)C1 (configuration not stated),98,97,99,98,103,.,.,.,.,.,
COc1ccc(/C=C/CN2CCCC(CCC(=O)NCc3ccc(F)c(F)c3)C2)cc1 (configuration not stated),103,96,104,98,105,.,.,.,.,.,
CCOC(=O)C1=C(O)c2ccccc2C(=O)/C1=C\c1ccc(C)cc1,186*,82,72,111,80,187*,221*,100,162*,93,s288c autofluor=41*
Oc1ccc2ccccc2c1/C=N/c1nc2c(s1)CCCC2,94,96,96,95,95,.,.,.,.,.,
C=CCc1cccc(Cl)c1OCCCNC1CCCC1,99,104,103,113,97,.,.,.,.,.,
C[C@H]1[C@H](C)CC[C@]2(C)CC[C@]3(C)C(=CC[C@@H]4[C@@]5(C)CC[C@@H](O)[C@](C)(C(=O)O)[C@@H]5CC[C@]43C)[C@H]12,123,90,86,88,92,.,.,.,.,.,
SMILES,LAP4 TOR yeast,RPL19A-GFP yeast,AGP1-GFP MLPCN,MEP2 TOR yeast,CIT2 TOR yeast,LAP4-GFP pick2,MEP2-GFP pick2,RPL19A-GFP pick2,CIT2 GFP CP2,AGP1-GFP pick2,others
Cc1ccc(OCCC(=O)OC(C)C(=O)Nc2c(C)n(C)n(-c3ccccc3)c2=O)cc1 (configuration not stated),114,99,113,99,100,.,.,.,.,.,
CCc1ccc(OCC(=O)Nc2ccc(S(=O)(=O)Nc3cc(C)on3)cc2)c(Br)c1,99,100,99,113,.,.,.,.,.,.,
O=C(Cc1cccs1)NNC(=S)NCc1ccc(Cl)cc1,96,92,98,92,103,.,.,.,.,.,
O=[N+]([O-])c1ccc(S(=O)(=O)c2ccccc2)nc1,177*,71,94,125,92,.,.,.,.,.,s288c autofluor=0.4
Cc1ccc(-c2nc(N)c3c(-c4ccc(C)cc4)nn(C(C)(C)C)c3n2)cc1,98,101,96,100,95,112,121,106,132,99,s288c autofluor=0.1
CC(=O)N1c2ccc(S(=O)(=O)NCCC(=O)Nc3ccc(C)c(Cl)c3)cc2CC1C (configuration not stated),80,89,91,92,100,.,.,.,.,.,
Cc1ccnc(NS(=O)(=O)c2ccc(NC(=O)CCc3ccccc3)cc2)n1,109,101,103,101,105,.,.,.,.,.,
Cc1cccc(OCC(=O)NCCCNC(=O)c2ccncc2)c1,86,107,99,111,.,.,.,.,.,.,
